DT40 TDP1 no CPT: qHTS for Inhibitors of human tyrosyl-DNA phosphodiesterase 1 (TDP1): qHTS in cells in absence of CPT | DT40 Tdp1-/- hTDP1 cells, no CPT, ATP luminescence, 48 h | Potency, µM (titrated, usually from 46.2 µM), hits mostly inhibitors | 420,000 compounds, 15% hits; also: nearly all actives have a fitted effect of over 55% in size
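Growth kinetics read by CellTiter-Glo luminescence after ≥48 hr at 37 °C. Cells: DT40 Tdp1-/- stably carrying human TDP1, 400 per well, compound exposure in the absence of CPT (DMSO vehicle).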
TDP1 cell CPT: DT40-hTDP1 cell growth loss with CPT. chicken DT40 Tdp1-/-;hTDP1 cells + 20 nM CPT, ATP luminescence, 48 h. Potency, µM (series often up to 46.2 µM), most hits filed as inhibitors. 420,000 compounds, 12% hits. AID 686979; also: nearly all actives have a fitted effect of over 55% in size
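Cell growth measured by CellTiter-Glo luminescence after a minimum 48 h, 37 C compound exposure with 20 nM CPT in Tdp1-knockout DT40 cells stably expressing hTDP1, seeded 400/well; qHTS titration format.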
HT1080NT lethal: kills 2HG-producing HT-1080-NT fibrosarcoma cells. Potency, µM (highest dose often 46.1 µM), most hits filed as cytotoxic. 360,000 compounds, 1.6% hits. HT-1080-NT fibrosarcoma viability, CellTiter-Glo ATP luminescence, 48 h;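 also: NT is the 2HG producing partner of a matched IDH1 knockdown line; nearly all actives have a fitted effect of over 55% in size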
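HT-1080-NT fibrosarcoma cells (2HG-overproducing), 750 cells/well in RPMI with 5% FBS, dosed after 2 h and incubated 48 h at 37C. CellTiter-Glo luminescence normalized to DMSO and no-cell wells; concentration-response curves fitted and classed.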
HT1080 IDH1KD tx: toxicity to HT-1080 IDH1 knockdown cells (counter line). HT-1080 IDH1 knockdown viability, ATP luminescence, 48 h. Potency, µM (top dose mostly 46.1 µM), most hits filed as cytotoxic. 360,000 compounds, 2% hits
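Knockdown cells (IDH1KD HT-1080) received compounds 2 h after plating at 750 cells/well and were kept 48 h at 37 °C in 5% FBS RPMI. A CellTiter-Glo luminescence read gave % activity for curve fitting.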
IL1B secr inh: inflammasome signaling inhibition, IL-1 beta readout; THP-1 LPS/ATP IL-1B secretion, AlphaLISA, 16 h; active compounds read low; activity change, % at 57.5 µM; 360,000 compounds, 4.7% hits; in the data active = activity change below about -50%; inconclusive = mostly about -30% to -49%
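Secreted IL-1B measured by AlphaLISA bead assay after 16 h compound exposure of THP-1 cells; compounds (final up to 57.5 uM) added 1 h before LPS (250 ng/mL) and ATP (1.25 mM) stimulation; lower signal means less secretion.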
Numbers stand for hits; – = inactive; ? = inconclusive; · = no result shown; [ ] = remark or other dose. Most compounds without a hit are left out; they make up all but 19% or so of the library. Unless noted, calls follow the shape of the dose curve; as a rule, active = well fitted curve in the direction sought with a large enough effect; inconclusive = small, poorly fitted or top-dose-only effect, or another doubt; inactive = no such curve, though single readings can be large; an effect the other way counts as inactive or inconclusive.

SMILES	DT40 TDP1 no CPT	TDP1 cell CPT	HT1080NT lethal	HT1080 IDH1KD tx	IL1B secr inh
O=C(Nc1ccccc1)C1CCCCN1S(=O)(=O)c1ccccc1 (centres undefined)	?	–	–	–	–
CC(=O)c1ccc(NS(=O)(=O)c2cnc(N)nc2)cc1	–	–	·	·	·
O=C(NCC1CCN(Cc2ccc(F)cc2)CC1)C1CCCN(c2ncnc3c2nc2n3CCCCC2)C1 (centres undefined)	?	?	–	–	?
CS(=O)(=O)N(CC(=O)NC1CCCCC1)c1cccc(Cl)c1	–	–	–	–	–
COc1cc(CN2CCN(C(c3ccccc3)c3ccccc3)CC2)cc(OC)c1OC	3.3µM	8.2µM	–	?	–
O=C(NCCCc1nc2ccccc2[nH]1)c1cccs1	–	–	–	–	–
CC(Oc1ccc(Cl)cc1Cl)c1ccnc(N)n1 (centres undefined)	–	–	–	?	-56
CCOC(=O)CNC(c1ccccc1)c1cc(Br)ccc1NC(=O)CCN1CCOCC1 (centres undefined)	0.82µM	2.06µM	–	–	?
O=C(O)CNc1nc(NCc2ccc(Cl)cc2)ccc1[N+](=O)[O-]	–	–	–	–	–
COc1ccc(NC(=O)NCCc2cccc(Cl)c2)cc1OC	–	–	–	–	–
CC(C)(C)C1CCC(C(=O)Nc2nccs2)CC1 (centres undefined)	23.1µM	?	–	–	–
COc1ccc(C(=O)NNC(=S)NC(=O)c2ccc(F)cc2)cc1Br	?	?	?	?	–
CCO[C@@H]1OC(C(=O)N2CCOCC2)=C[C@H](c2ccc(Br)cc2)[C@H]1CCCO	?	?	–	–	–
Cc1ccc(S(=O)(=O)N(C)C)cc1-n1c(SCC(=O)Nc2ccc(F)c(F)c2F)nc2ccccc2c1=O	20.6µM	14.6µM	–	–	–
CC(C)c1ccc(CNn2cnnc2)cc1	?	–	–	–	–
CCOC(=O)C(C)n1cnc2c(nnn2-c2cccc(Cl)c2)c1=O (centres undefined)	–	–	–	–	–
CC1(C)CC(NC(=O)c2coc(=O)c(Br)c2)CC(C)(C)N1	0.52µM	0.33µM	–	–	–
NC(=O)c1cc(Br)cc(C2CCCCC2)c1O	–	–	?	?	-55.7
Cc1cccc(Cn2c(CN3CCC(C(=O)NC(C)C)CC3)cc3ccccc32)c1	23µM	?	·	·	·
Nc1nc(=S)c2[nH]c(=S)[nH]c2[nH]1	–	–	–	?	–
CC(C)(Oc1ccc(Cl)cc1)C(=O)N(Cc1ccccc1)c1ccccn1	18µM	?	–	–	–
Cc1cc(Cl)ccc1OCCCC(=O)N/N=C/c1cccc([N+](=O)[O-])c1	?	14.6µM	–	–	–
CC(Oc1cccc(Cl)c1)C(=O)Nc1ccc(N2CCOCC2)cc1N1CCOCC1 (centres undefined)	13µM	?	–	–	–
O=C(NC(=S)Nc1ccc(CN2CCOCC2)cc1)c1ccc2c(c1)OCCO2	15µM	?	?	?	?
COc1ccc2oc3cc(Cl)ccc3c(=O)c2c1	–	–	–	–	–
SMILES	DT40 TDP1 no CPT	TDP1 cell CPT	HT1080NT lethal	HT1080 IDH1KD tx	IL1B secr inh
Cc1cc(Cl)ccc1OC(C)C(=O)Nc1ccc([N+](=O)[O-])cn1 (centres undefined)	?	?	–	–	-69
Cc1cc(C)cc(Nc2cc(C(=O)NCc3ccccc3)c3ccccc3n2)c1	20.6µM	23.1µM	·	·	·
CC(=O)N1Cc2cc([N+](=O)[O-])ccc2Oc2ccccc21	–	–	–	–	–
Cc1ccc(C(=O)N/C(=C\c2cccs2)c2nc3ccccc3[nH]2)cc1	?	16.4µM	–	–	–
CC1CCN(C(=O)c2ccc(S(=O)(=O)N3CCCC3)cc2)CC1	–	–	–	–	–
COc1ccccc1NS(=O)(=O)c1cc(NC(=O)c2sccc2C)ccc1N1CCOCC1	?	21µM	–	–	–
O=C(Nc1ccc(F)c(Cl)c1)c1cc(S(=O)(=O)N2CCCc3ccccc32)ccc1F	14.6µM	13µM	·	·	·
CCCCN(C(=O)c1ccccc1Br)C(c1ccc(OC)cc1)c1nc2ccccc2[nH]1 (centres undefined)	?	16µM	?	?	–
CCCNC(=O)C1CCN(S(=O)(=O)c2c(C)noc2/C=C\c2ccc(OC)cc2)CC1	–	–	–	–	–
O=C(c1ccc(Cl)s1)N1CCN(S(=O)(=O)c2ccc(Cl)cc2)CC1	?	?	–	–	–
COc1ccc(C2=NS(=O)(=O)N(C)C(C(=O)NC3CCCCC3)=C2)cc1	6.51µM	–	–	–	–
COc1cccc(NC(=O)Cn2c(=O)n(Cc3ccc(C(=O)NCc4ccc(C)cc4)cc3)c(=O)c3ccccc32)c1	–	–	·	·	·
C=CCNC(=O)c1cnn2c1NC(=C)C=C2C	–	–	·	·	·
Cc1nc(N)sc1C(=O)N/N=C/c1c[nH]c2ccccc12	?	?	?	–[9.24 µM]	-55
O=C(C1CCC(CNS(=O)(=O)c2ccccc2)CC1)N1CCCCC1 (centres undefined)	–	–	–	–	–
Cc1c(C(=O)Nc2cccc(C(F)(F)F)c2)oc2ccc(S(=O)(=O)N(C)C3CCCCC3)cc12	13µM	12µM	·	·	·
CC(C)NCCCCOc1cccc(Br)c1	23µM	?	–	–	–
COc1ccc(-c2noc(N3CCC(C(=O)NC(C)c4ccccc4)CC3)n2)cc1 (centres undefined)	26µM	?	–	–	–
CC1(c2ccc(Cl)cc2)CC(C)(C)N(C(=O)c2cccc(F)c2)c2ccccc21 (centres undefined)	18µM	?	·	·	·
CCc1cnc2c(c1SCC(=O)NCc1ccccc1Cl)c(=O)n(C)c(=O)n2C	–	–	·	·	·
COc1ccc(-c2nc(CNC(=O)Nc3ccccc3)c(C)o2)c(OC)c1	–	–	·	·	·
COc1ccc(N2CCN(Cc3nc4c(c(=O)[nH]c(=O)n4C)n3Cc3ccc(C)cc3)CC2)cc1	?	–	·	·	·
